Assay outcomes from PubChem BioAssay.
Sampled rows, rich in hits. Any-hit rate of the full collection: about 3%.
SENP7 inh = inhibitors of human SENP7 protease; Q9BQF6; recombinant SENP7, Z-RLRGG-aminoluciferin luminescence, 40 min; inhibition, % at 5 µM; 330,000 tested, 1.5% active; AID 434973;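 active = inhibition above about 50% at the single test dose, limit read from the data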;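 also: plate controls were DMSO with enzyme for no effect and no enzyme buffer wells for full effect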
Target sequence (Q9BQF6 706-1050 limits assumed): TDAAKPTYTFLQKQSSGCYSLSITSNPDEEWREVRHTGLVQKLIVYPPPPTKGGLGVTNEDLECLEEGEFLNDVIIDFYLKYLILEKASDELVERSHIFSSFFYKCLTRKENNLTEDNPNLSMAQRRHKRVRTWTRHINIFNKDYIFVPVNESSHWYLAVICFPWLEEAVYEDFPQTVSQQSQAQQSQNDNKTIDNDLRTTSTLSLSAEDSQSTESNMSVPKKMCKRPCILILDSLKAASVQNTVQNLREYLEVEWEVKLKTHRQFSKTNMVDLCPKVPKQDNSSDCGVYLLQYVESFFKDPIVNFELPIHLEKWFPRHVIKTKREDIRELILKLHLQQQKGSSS
SENP8 block-1 = inhibitors of human SENP8 protease; inhibition, % at 20 µM; 360,000 tested, 0.64% active; recombinant SENP8, Nedd8 substrate fluorescence; in the data active = inhibition mostly above about 40%, no sharp cut-off; inactive = mostly below about 27%
SENP8 block-2 = inhibitors of human SENP8 protease. AID 2540. purified SENP8, Z-RLRGG-aminoluciferin cleavage, luminescence. Q96LD8. 330,000 tested, 1.2% active. inhibition, % at 10 µM; in the data active = inhibition above about 50%
SENP6 inh = blocks the human protease SENP6; Q9GZR1; Recombinant SENP6 catalytic domain, aminoluciferin luminescence; inhibition, % at 10 µM; 330,000 tested, 1.8% active; AID 2599;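 active = inhibition above about 50% at the single tested dose, limit read from the data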;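 also: plate controls were DMSO wells with enzyme for no effect and DMSO wells lacking enzyme for full effect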
PPC-1+TRAIL kill = PPC-1 cancer cell killing with TRAIL present; cell killing (% activity), % at 4 µM or 5 µM; PPC-1 cells + TRAIL, ATPLite viability luminescence; AID 1443; 220,000 tested, 0.41% active;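 active = cell killing above 50% in the first pass at 4 µM, then a duplicate retest at 5 µM averaging 50% or more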;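 also: plate controls were cells with TRAIL plus DMSO for no effect and medium-only wells lacking cells for full effect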
C8 TRAIL sens = caspase-8 TRAIL sensitization. NB7+C8 cells + TRAIL, ATPlite viability luminescence. inhibition (viability loss, TRAIL sensitization), % at 10 µM. 360,000 tested, 1% active. AID 624354;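 active = compounds causing at least 50% loss of cell viability in the single-dose screen, relative to plate controls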
PPC1 cytotox = kills PPC-1 cells; shares compounds with PPC-1+TRAIL kill; PPC-1 viability, ATPlite luminescence, overnight; cytotoxicity, % at 5 µM; 1,200 tested, 50% active; AID 1447;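 active = reconfirmed compounds whose average cytotoxicity reaches 50% or more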;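 also: 0% = DMSO-treated cells and 100% = wells holding medium but no cells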
The depositor's hits bear a star; x = no result given.

SMILES	SENP7 inh	SENP8 block-1	SENP8 block-2	SENP6 inh	PPC-1+TRAIL kill	C8 TRAIL sens	PPC1 cytotox
Cc1cnc(C(=O)N2CCCC(C(=O)c3ccc(C(C)(C)C)cc3)C2)cn1 (configuration not stated)	-3	3	-1	-13	-10	-13	x
O=C(Cc1ccc(NC2=NC3CS(=O)(=O)CC3S2)cc1)NCc1ccc(Cl)cc1 (configuration not stated)	0	12	-1	-23	x	-4	x
CC(C)(C)c1ccc(C(=O)/C=C2\NC(=O)CS2)cc1	36	8	35	39	56*	85*	57*
CCN(CC(=O)Nc1c(F)cccc1F)C(=O)c1nc2nc(C)cc(C)n2n1	-2	10	6	-10	x	-5	x
O=C(CN1C(=O)CCC1=O)Nc1cccc(NC(=O)CN2C(=O)CCC2=O)c1	8	2	-4	7	22	-4	x
CC[C@@]1(O)C(=O)OCc2c1cc1n(c2=O)Cc2cc3c(N)cccc3nc2-1	0	-237	-3	11	32	15	32
CSc1cc(C)n(-c2ccccc2)c(=S)c1C(C)=O	3	26	-1	-7	-5	20	-6
COCCn1c(-c2ccc(Br)cc2)csc1=Nc1cccnc1	-3	8	-12	1	3	7	6
CCC(=O)Nc1nonc1-c1nc2ccccc2n1CC(C)C	-4	-438	0	-4	-8	12	-13
COc1ccccc1C(=O)N/N=C(\C)c1cccnc1	-3	10	-6	-13	x	12	x
Cc1cccn2c(=O)c3cc(C(=O)NCc4ccco4)c(=N)n(CCc4ccccc4)c3nc12	-5	-393	2	-10	24	4	x
O=C(N/N=C/c1ccc(OCc2ccccc2)cc1)c1cccs1	22	-46	2	-7	13	6	x
COc1ccc(-c2ccc(SCC(=O)Nc3cccc(C(C)=O)c3)nn2)cc1OC	-5	8	-8	-9	25	26	x
COc1ccc(-c2cc(=O)c3ccccc3o2)cc1	43	-194	37	43	-3	32	x
Cc1ccc(S(=O)(=O)N2C[C@H]3C(=O)C[C@@H](c4cccc(Cl)c4)N(S(=O)(=O)c4ccc(C)cc4)[C@H]3C[C@H]2c2ccc(Cl)cc2)cc1	x	15	x	x	x	-4	x
CNC(=O)C[C@H]1C(=O)N(Cc2ccccc2)C[C@@H]1Cc1ccccc1	x	13	x	x	x	6	x
CC(=O)OC(Cn1nc(C)cc1C)c1ccccc1 (configuration not stated)	-2	20	6	4	4	-1	0
COc1ccc(OCC(=O)Nc2ccc3c(c2)CCC3)cc1	4	2	-6	-15	x	-3	x
COC(=O)c1cccc(S(=O)(=O)N2CCC(n3nnc4cc(F)ccc43)CC2)c1	8	5	-4	-5	10	-1	24
COc1cc(NC(C)=O)ccc1NC(=O)c1cc2ccccc2o1	6	-17	5	-13	x	9	x
CCOC(=O)N1CCN(C(=O)c2cc(-c3ccc(OCC)cc3)nc3ccccc23)CC1	-9	-314	-9	-11	82*	89*	83*
CN(C)CCN1C(=O)C(=O)/C(=C(/O)c2ccc(S(=O)(=O)N3CCOCC3)cc2)C1c1ccc(F)cc1 (configuration not stated)	-3	10	7	-5	x	-4	x
CCOC(=O)COc1ccc2c3c(c(=O)oc2c1C)CCC3	-5	-42	-3	-15	8	1	14
OC[C@@H]1CN(Cc2ccc(-c3ccccc3)cc2)C[C@H](n2cnc3c(NCc4ccco4)ncnc32)O1	x	0	x	x	x	3	x
COc1ccc(NC(=O)NNC(=O)c2ccccc2-n2cccc2)cc1OC	1	3	-4	-4	15	3	x
SMILES	SENP7 inh	SENP8 block-1	SENP8 block-2	SENP6 inh	PPC-1+TRAIL kill	C8 TRAIL sens	PPC1 cytotox
COc1ccc(C)cc1NC(=O)c1cc2ccccc2o1	-4	6	-8	-5	1	-6	x
Cc1ccc(S(=O)(=O)N2[C@@H](CO)CO[C@H]2CC(=O)c2ccc(F)cc2)cc1	x	17	x	x	x	-5	x
Cc1cccc(CS(=O)(=O)c2ncc(Cl)c(C(=O)NCc3ccccc3)n2)c1	-20	2	-9	1	x	-14	x
CC(C)Oc1cc(F)ccc1-c1cc(C(=O)NCc2ccccn2)[nH]n1	x	14	x	x	x	-12	x
CSCC[C@H](N)C(=O)N1CCC(C(=O)N[C@H](C)C(=O)Nc2ccc(C(C)C)cc2)CC1	-4	19	-8	-21	x	-1	x
O=C1/C(=C/c2ccncc2)CCc2ccccc21	1	-5	7	50	20	21	x
